Source: PubChem BioAssay (Tox21)
Unmarked numbers belong to inactive results. Inconclusive results are not listed. Entries that show only a call come without a potency. Activity calls are given as the source filed them. Calls come from the whole dose curve; as a rule, active = well fitted curve in the direction sought with a large enough effect in the repeat runs; inconclusive = weak or mixed curves; inactive = no such curve, though single readings can be large; an effect the other way counts as inactive or inconclusive.

Tests used:
[1] = A CellTox Green Cytotoxicity Assay to monitor cytotoxicity in HEK293 cells - 40 hour (AID 1224871); note: nearly all actives have a fitted effect of over 45% in size
Outline: (§1)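 Fluorescence intensity, read at 0, 8, 16, 24, 32 and 40 h of compound treatment, reflected dye binding to DNA of dead HEK293 cells; compounds (23 nL, DMSO) were added 5 h after plating cells with reagent.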

[2] = A CellTox Green Cytotoxicity Assay to monitor cytotoxicity in HEK293 cells - 24 hour (AID 1224875); note: series mostly up to about 77 µM; nearly all actives have a fitted effect of over 45% in size
Outline: as §1

[3] = A CellTox Green Cytotoxicity Assay to monitor cytotoxicity in HepG2 cells - 16 hour (AID 1224876); note: nearly all actives have a fitted effect of over 45% in size
Outline: (§2)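 Using 1536-well format, dye-containing HepG2 suspension was seeded, allowed 5 h at 37 C/5% CO2, dosed by pintool with compounds, positive and negative controls, and imaged for fluorescence across 40 h.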

[4] = A CellTox Green Cytotoxicity Assay to monitor cytotoxicity in HepG2 cells - 24 hour (AID 1224878); note: nearly all actives have a fitted effect of over 45% in size
Outline: as §2

[5] = A CellTox Green Cytotoxicity Assay to monitor cytotoxicity in HepG2 cells - 40 hour (AID 1224879); note: nearly all actives have a fitted effect of over 40% in size
Outline: as §2

[6] = A CellTox Green Cytotoxicity Assay to monitor cytotoxicity in HepG2 cells - 0 hour (AID 1224882); note: nearly all actives have a fitted effect of over 35% in size
Outline: as §2

[7] = A CellTox Green Cytotoxicity Assay to monitor cytotoxicity in HepG2 cells - 32 hour (AID 1224883); note: nearly all actives have a fitted effect of over 50% in size
Outline: as §2

[8] = A CellTox Green Cytotoxicity Assay to monitor cytotoxicity in HEK293 cells - 8 hour (AID 1224884); note: nearly all actives have a fitted effect of over 35% in size
Outline: as §1

[9] = qHTS RealTime-Glo MT Cell Viability Assay in HEK293 cells - 16 hour (AID 1224872); note: nearly all actives have a fitted effect of over 50% in size; note: potency is the fitted concentration of half-maximal effect
Outline: (§3)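 Cells + reagent dispensed (600 cells/well, HEK293) → 5 h at 37 C/5% CO2 → 23 nL compound in DMSO pinned → 40 h at 37 C → luminescence read at 0, 8, 16, 24, 32, 40 h.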

[10] = qHTS RealTime-Glo MT Cell Viability Assay in HepG2 cells - 8 hour (AID 1224873); note: nearly all actives have a fitted effect of over 55% in size
Outline: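 Real-time viability: cells seeded at 600 per well together with NanoLuc and cell-permeant prosubstrate, compounds added after 5 h incubation. Luminescence tracked at 0, 8, 16, 24, 32 and 40 h of exposure.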

[11] = qHTS RealTime-Glo MT Cell Viability Assay in HEK293 cells - 40 hour (AID 1224874); conditions: RealTime-Glo luminescence; max response: stronger effect = lower value; note: nearly all actives have a fitted effect of over 50% in size; note: potency is the fitted concentration of half-maximal effect
Outline: (§4)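 Viable HEK293 cells reduce a cell-permeant prosubstrate; the product diffuses out and is consumed by NanoLuc in the medium to give light. Compounds went in after a 5 h incubation and plates were read over the treatment course.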

[12] = qHTS RealTime-Glo MT Cell Viability Assay in HepG2 cells - 32 hour (AID 1224877); note: nearly all actives have a fitted effect of over 55% in size
Outline: (§5)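 Real-time, nonlytic viability: 600 HepG2 cells/well mixed with NanoLuc enzyme plus prosubstrate; 5 h settle, compound (DMSO) added by pintool; luminescence monitored over 40 h at 37 C.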

[13] = qHTS RealTime-Glo MT Cell Viability Assay in HEK293 cells - 0 hour (AID 1224880)
Outline: as §4

[14] = qHTS RealTime-Glo MT Cell Viability Assay in HepG2 cells - 16 hour (AID 1224885); note: nearly all actives have a fitted effect of over 50% in size
Outline: as §5

[15] = qHTS RealTime-Glo MT Cell Viability Assay in HEK293 cells - 24 hour (AID 1224886); note: nearly all actives have a fitted effect of over 50% in size; note: potency is the fitted concentration of half-maximal effect
Outline: as §3

[16] = qHTS RealTime-Glo MT Cell Viability Assay in HEK293 cells - 8 hour (AID 1224887); note: nearly all actives have a fitted effect of over 50% in size; note: potency is the fitted concentration of half-maximal effect
Outline: as §4

[17] = A CellTox Green Cytotoxicity Assay to monitor cytotoxicity in HEK293 cells - 16 hour (AID 1224888); note: nearly all actives have a fitted effect of over 35% in size
Outline: as §1

[18] = qHTS RealTime-Glo MT Cell Viability Assay in HepG2 cells - 0 hour (AID 1224889); note: nearly all actives have a fitted effect of over 50% in size
Outline: as §5

[19] = A CellTox Green Cytotoxicity Assay to monitor cytotoxicity in HEK293 cells - 32 hour (AID 1224881); note: nearly all actives have a fitted effect of over 40% in size
Outline: as §1

Row | Compound | Potency [1] | Potency [2] | Potency [3] | Potency [4] | Potency [5] | Potency [6] | Potency [7] | Potency [8] | Potency [9] | outcome [10] | max response [11] [%] | Potency [12] | Potency [13] | outcome [14] | Potency [15] | Potency [16] | Potency [17] | Potency [18] | Potency [11] | Potency [19]
1 | CC(C)(C)NCC(O)COc1ccc(NC(=O)NC2CCCCC2)cc1 (configuration not stated) | inactive | inactive | inactive | inactive | inactive | inactive | inactive | inactive | – | – | – | – | – | – | – | – | – | – | – | –
2 | CC(C)CCCCCOC(=O)CS | inactive | inactive | inactive | inactive | inactive | inactive | inactive | inactive | inactive | inactive | 4.02 | inactive | inactive | inactive | inactive | inactive | inactive | inactive | – | –
3 | COc1ccnc2c1CCCCC2S(=O)c1nc2ccccc2[nH]1 (configuration not stated) | inactive | inactive | inactive | inactive | inactive | inactive | inactive | – | 9.52 µM (active) | – | – | inactive | inactive | inactive | 6.01 µM (active) | 8.49 µM (active) | inactive | inactive | 7.56 µM (active) | inactive
4 | Cc1ccc(NC=O)c(C)c1 | inactive | inactive | inactive | inactive | inactive | inactive | inactive | inactive | – | inactive | 4.39 | inactive | inactive | – | inactive | inactive | inactive | inactive | – | inactive
5 | CCC(C(=O)O)c1ccc(N2Cc3ccccc3C2=O)cc1 (configuration not stated) | inactive | inactive | inactive | inactive | inactive | inactive | inactive | inactive | inactive | – | – | inactive | inactive | inactive | inactive | inactive | inactive | inactive | – | inactive
6 | O=C1C=CCCC1 | – | inactive | inactive | inactive | – | inactive | inactive | inactive | – | inactive | -0.315 | inactive | inactive | – | – | inactive | inactive | inactive | – | inactive
7 | O=C1OC(=O)C2CC=CCC12 (configuration not stated) | inactive | inactive | inactive | inactive | inactive | inactive | inactive | inactive | – | inactive | 0.701 | inactive | inactive | – | – | inactive | inactive | inactive | – | inactive
8 | Oc1ccc(CCNCCCCCCNCCc2ccccc2)cc1O | – | inactive | inactive | inactive | – | inactive | – | inactive | 23.9 µM (active) | inactive | – | – | – | inactive | 23.9 µM (active) | – | inactive | inactive | 23.9 µM (active) | inactive
9 | CCC(CC)C(=O)O | inactive | inactive | inactive | inactive | inactive | inactive | inactive | inactive | inactive | inactive | 15 | inactive | inactive | inactive | inactive | inactive | inactive | inactive | – | –
10 | O=C(N[C@@H](Cc1ccccc1)[C@@H](O)C(=O)N1C[C@@H](O)[C@@H](O)C1)c1cc2cc(Cl)ccc2[nH]1 | inactive | inactive | – | – | – | inactive | – | – | inactive | inactive | – | inactive | inactive | inactive | – | inactive | inactive | inactive | – | inactive
11 | CCCCCCCCCCCCSC#N | – | inactive | inactive | inactive | inactive | inactive | inactive | – | – | inactive | 0.323 | inactive | inactive | inactive | inactive | inactive | inactive | inactive | – | –
12 | C=CC(C)CCC=C(C)C (configuration not stated) | – | inactive | inactive | inactive | inactive | inactive | inactive | inactive | inactive | inactive | 0.513 | inactive | inactive | inactive | inactive | inactive | – | inactive | – | inactive
